Compound activity (PubChem)
MPTP inh: blocks calcium-induced mitochondrial swelling | isolated mouse mitochondria, Ca2+ swelling absorbance, 30 min | inhibition, % at 10 µM | 360,000 compounds, 1.4% hits;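 active = inhibition of 50% or more, scaled per plate between neutral and stimulator controls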
beta cell repl: induces beta-cell replication in MIN6 cells | proliferation, % at 10 µM | MIN6 cells proliferation, ATPlite luminescence, 48 h; cells starved in 0.2% serum; 100% = growth in 10% serum | 330,000 compounds, 0.29% hits | AID 2380;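 active = compounds whose signal lies at least 3.5 SD above the mean of all wells on their plate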
GRIN3A LBD mod: modulates the human NR3A ligand-binding domain. 340,000 compounds, 2.5% hits. AID 1259313. Tm shift relative to glycine control, % at 25 µM. NR3A LBD differential scanning fluorimetry, Tm shift; 0% = protein alone, 100% = glycine-bound protein;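 active = melting temperature shift of at least 10% of the positive control shift, at one fixed dose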
pCIP destab: p/CIP protein destabilization. F442A p/CIP-EGFP cells, EGFP fluorescence, 16 h. Q05BA5. 290,000 compounds, 0.01% hits. decrease of EGFP signal, % at 10 µM. AID 1984;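 active = EGFP signal decrease of at least 30% at 10 µM or well 3 SD below plate mean, unless failing retest; inactive = the rest, including hits failing retest or dose response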
FAS TE block: blocks the thioesterase domain of human fatty acid synthase; AID 602261; recombinant FAS-TE, OMFH fluorogenic substrate, fluorescence endpoint; inhibition, % at 15 µM; 360,000 compounds, 0.67% hits;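 active = compounds whose normalised, plate-corrected inhibition of enzyme fluorescence in the single-dose primary screen is 50% or more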
Numbers stand for hits. This is a sample that favours compounds with a hit; in the whole collection about 4.1% have one here.

Results for CCc1ccc(/C=N/NC(=O)c2c[nH]c3ccccc23)s1 ?
MPTP inh: inactive; beta cell repl: inactive; GRIN3A LBD mod: 29.7; pCIP destab: inactive; FAS TE block: inactive

How did O=C(CCCCn1c(=O)c2ccccc2n(Cc2ccc(Cl)cc2)c1=O)NCc1ccco1 do in these assays?
MPTP inh: inactive; beta cell repl: inactive; GRIN3A LBD mod: 14; pCIP destab: inactive; FAS TE block: inactive

What do the screens show for `Fc1ccc2[nH]c3c(c2c1)CN(C(=S)NCc1ccccc1)CC3`?
MPTP inh: inactive; beta cell repl: inactive; GRIN3A LBD mod: 29.1; pCIP destab: inactive; FAS TE block: inactive

Results for CSc1ccc(Cn2c(C)c(C(=O)NCc3cccc(C(F)(F)F)c3)sc2=O)cc1 ?
MPTP inh: inactive; FAS TE block: inactive

Results for COc1cc(C)ccc1S(=O)(=O)NC(=O)Cn1nnc(COc2ccc3c(c2)CCCC3)c1C ?
MPTP inh: inactive; FAS TE block: inactive

What do the screens show for `O=C1[C@H]2[C@@H](c3ccc(Cl)cc3)N3C(=O)N(c4cccc(Cl)c4)C(=O)[C@@]3(Cc3ccccc3)[C@H]2C(=O)N1C1CCCCC1`?
MPTP inh: inactive; beta cell repl: inactive; GRIN3A LBD mod: inactive; FAS TE block: 93.6

How did COc1cccc(-c2nnc(NC(=O)c3cccs3)s2)c1 do in these assays?
MPTP inh: inactive; beta cell repl: inactive; GRIN3A LBD mod: inactive; pCIP destab: inactive; FAS TE block: inactive

How did Cc1cccc(NC(=O)COC(=O)c2cccc3c2C(=O)c2ccccc2C3=O)c1C do in these assays?
MPTP inh: inactive; beta cell repl: inactive; GRIN3A LBD mod: inactive; pCIP destab: inactive; FAS TE block: inactive

What do the screens show for `COc1cc2[nH]c3c(N4CCN(c5ccccn5)CC4)ncnc3c2cc1OC`?
MPTP inh: inactive; beta cell repl: inactive; GRIN3A LBD mod: inactive; pCIP destab: inactive; FAS TE block: inactive

What do the screens show for `COc1cc(NC(=O)COC(=O)Cc2ccc(-c3ccccc3)cc2)cc(OC)c1`?
MPTP inh: inactive; beta cell repl: inactive; GRIN3A LBD mod: 36; pCIP destab: inactive; FAS TE block: inactive

Results for O=C1[C@H]2[C@@H](c3ccc(C(F)(F)F)cc3)N[C@]3(CCCN(Cc4ccco4)C3=O)[C@H]2C(=O)N1Cc1ccccc1 ?
MPTP inh: inactive; FAS TE block: inactive

Results for COc1ccc(N2C(=NC(=O)C3CCCCC3)SC3CS(=O)(=O)CC32)cc1Cl (stereo unspecified) ?
MPTP inh: inactive; beta cell repl: inactive; GRIN3A LBD mod: inactive; pCIP destab: inactive; FAS TE block: inactive

How did COc1ccc(/C=N/NC(=S)Nc2ccccc2)cc1COc1ccc(Br)cc1 do in these assays?
MPTP inh: inactive; beta cell repl: inactive; GRIN3A LBD mod: 11; pCIP destab: inactive; FAS TE block: inactive

Results for O=C(N/N=C/C=C\c1ccccc1[N+](=O)[O-])c1cc(-c2ccc3ccccc3c2)n[nH]1 ?
MPTP inh: inactive; GRIN3A LBD mod: 18; pCIP destab: inactive; FAS TE block: inactive

How did COc1ccccc1C1CC(c2c(-c3ccccc3)c3cc(Cl)ccc3[nH]c2=O)=NN1S(C)(=O)=O (stereo unspecified) do in these assays?
MPTP inh: inactive; beta cell repl: inactive; GRIN3A LBD mod: 25; pCIP destab: inactive; FAS TE block: inactive

Results for FC(F)(F)C(F)(F)C(F)(F)c1nc2nc(Cl)c(Cl)nc2[nH]1 ?
MPTP inh: inactive; FAS TE block: inactive

Results for O=C(C[n+]1ccc(-c2nnc3n2CCC3)cc1)c1ccc(Cl)c(Cl)c1 ?
MPTP inh: inactive; beta cell repl: inactive; GRIN3A LBD mod: 13; pCIP destab: inactive; FAS TE block: inactive

What do the screens show for `NC(=S)Nc1ccc(S(=O)(=O)c2ccc(NC(N)=S)cc2)cc1`?
MPTP inh: inactive; beta cell repl: inactive; GRIN3A LBD mod: 23.3; pCIP destab: inactive; FAS TE block: inactive

What do the screens show for `CCOc1ccc(-n2c(SCC(=O)Nc3ccc(Br)cc3)nc3n[nH]c(C)c3c2=N)cc1`?
MPTP inh: inactive; beta cell repl: inactive; GRIN3A LBD mod: 19; pCIP destab: inactive; FAS TE block: inactive

What do the screens show for `Cc1cccc(C)c1NC(=O)C1(C)CN(S(C)(=O)=O)CC(=O)N1CCc1ccc(O)cc1` (stereo unspecified)?
MPTP inh: inactive

Results for CCC(=O)N1c2ccc(S(=O)(=O)N3CCN(CC)CC3)cc2CC1C (stereo unspecified) ?
MPTP inh: inactive; beta cell repl: inactive; GRIN3A LBD mod: inactive; pCIP destab: inactive; FAS TE block: inactive

What do the screens show for `CC(/C=C1\SC(=O)N(CC(=O)Nc2ccc(O)cc2)C1=O)=C\c1ccccc1`?
MPTP inh: inactive; beta cell repl: inactive; GRIN3A LBD mod: 10; pCIP destab: inactive; FAS TE block: inactive

How did COc1cc(NC(=O)c2cc(-c3cccnc3)nc3ccc(Br)cc23)cc(OC)c1 do in these assays?
MPTP inh: inactive; beta cell repl: inactive; GRIN3A LBD mod: 10.1; pCIP destab: inactive; FAS TE block: inactive

How did CCC(C)Nc1nc(-c2ccc3c(c2)NC(=O)CO3)cs1 (stereo unspecified) do in these assays?
MPTP inh: inactive; beta cell repl: inactive; GRIN3A LBD mod: inactive; pCIP destab: inactive; FAS TE block: inactive

What do the screens show for `N#Cc1c(-c2ccccc2)cc(-c2ccc(O)cc2)nc1N`?
MPTP inh: inactive; beta cell repl: inactive; GRIN3A LBD mod: 15; pCIP destab: inactive; FAS TE block: inactive

What do the screens show for `CC(=O)n1cc(/C=N/NC(=O)c2ccccc2O)c2ccccc21`?
MPTP inh: inactive; beta cell repl: inactive; GRIN3A LBD mod: 32; pCIP destab: inactive; FAS TE block: inactive

How did CCc1ccc(NC(=O)CSc2nc3n[nH]c(C)c3c(=N)n2-c2cccc(OC)c2)cc1 do in these assays?
MPTP inh: inactive; beta cell repl: inactive; GRIN3A LBD mod: 23; pCIP destab: inactive; FAS TE block: inactive

Results for O=C(N/N=C(\CC(=O)c1cccs1)C(F)(F)F)c1ccncc1 ?
MPTP inh: inactive; beta cell repl: inactive; GRIN3A LBD mod: inactive; pCIP destab: inactive; FAS TE block: inactive

Results for CCn1c(SCC(=O)N2c3ccccc3Sc3ccccc32)nnc1-c1ccco1 ?
MPTP inh: inactive; beta cell repl: inactive; GRIN3A LBD mod: inactive; pCIP destab: inactive; FAS TE block: inactive

How did CN(CC(=O)Nc1cccc(F)c1)C(=O)c1cn(-c2ccccc2)nc1-c1ccc(Cl)cc1 do in these assays?
MPTP inh: inactive; beta cell repl: inactive; GRIN3A LBD mod: 27.1; FAS TE block: inactive

How did Cc1ccc(S(=O)(=O)/C(C#N)=C/c2c[nH]c3ccccc23)cc1 do in these assays?
MPTP inh: inactive; beta cell repl: inactive; GRIN3A LBD mod: 13; pCIP destab: inactive; FAS TE block: inactive

Results for COc1ccc(-c2nn(-c3ccccc3)cc2/C=N/Nc2cccc(C(=O)O)c2)cc1 ?
MPTP inh: inactive; GRIN3A LBD mod: inactive; pCIP destab: inactive; FAS TE block: inactive

Results for COc1ccc2[nH]cc(/C=N/NS(=O)(=O)c3ccc(C)cc3)c2c1 ?
MPTP inh: inactive; beta cell repl: inactive; GRIN3A LBD mod: 25; pCIP destab: inactive; FAS TE block: inactive
